Assay outcomes (PubChem)
Rows were chosen to be rich in hits. Some 11% of all compounds tested hit in one or more screens of this group.
AmpC no deterg – qHTS Inhibitors of AmpC Beta-Lactamase (assay without detergent) | Potency, µM (titrated, usually from 57.1 µM), for the others: at the top dose activity change, negative = inhibition, actives largely listed as inhibitors | AID 485341, 2010 | hit rate 0.52% among 330,000 | AmpC nitrocefin hydrolysis, absorbance 480 nm, 0.0001% Triton;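 further: plate controls were no compound for no effect and no enzyme for full effect; nearly all actives have a fitted effect of over 20% in size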
Target sequence (P00811 whole entry, looked up): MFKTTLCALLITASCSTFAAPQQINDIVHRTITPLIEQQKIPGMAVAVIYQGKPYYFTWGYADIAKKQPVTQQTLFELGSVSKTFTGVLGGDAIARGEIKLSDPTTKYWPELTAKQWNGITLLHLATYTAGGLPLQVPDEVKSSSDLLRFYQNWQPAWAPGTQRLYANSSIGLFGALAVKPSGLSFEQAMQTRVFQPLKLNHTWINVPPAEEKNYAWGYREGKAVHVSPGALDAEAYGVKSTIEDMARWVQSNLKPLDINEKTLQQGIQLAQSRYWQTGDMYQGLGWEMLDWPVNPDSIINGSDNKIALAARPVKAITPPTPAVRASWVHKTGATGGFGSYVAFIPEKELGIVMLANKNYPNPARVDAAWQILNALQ
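AmpC (5.3 nM in the dispensed reagent) in 20 mM phosphate pH 7.0 with 0.01% (detergent screen) or 0.0001% Triton X-100 was preincubated with compounds for 15 min at room temperature. Nitrocefin was then added from an 800 uM solution, and hydrolysis was followed at 480 nm.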
AmpC detergent – qHTS Inhibitors of AmpC Beta-Lactamase (assay with detergent); AmpC hydrolysis of nitrocefin, absorbance 480 nm, 0.01% Triton; Potency, µM (highest dose often 114 µM), for the others: at the top dose activity change, negative = inhibition, hits mostly inhibitors; hit rate 0.041% among 370,000; AID 485294, 2010;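 further: 0% = no-compound wells and -100% = no-enzyme wells; nearly all actives have a fitted effect of over 25% in size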
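20 mM phosphate pH 7.0 + 0.01% (detergent screen) or 0.0001% Triton X-100; 5.3 nM AmpC reagent; cpd preinc 15 min RT; nitrocefin (800 uM stock) to start; A480 q20 s × 4 min; Activity was normalised to no-enzyme and no-compound control wells.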
HCV inh – qHTS Assay for Inhibitors of Hepatitis C Virus (HCV); Huh7.5.1 HCVcc-Cre infection, luciferase reporter, 44 h; Potency, µM (top dose mostly 41.8 µM), inactives show top-dose activity change, negative = inhibition, hits mostly inhibitors; hit rate 3.4% among 340,000; AID 651820, 2012
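Antiviral activity was scored by luciferase reporter output from cells infected with HCVcc-Cre (~0.5 moi) in presence of compound, 44 h infection period, cells seeded 1,000/well 4 h prior.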
Pf growth 96h – Primary qHTS for delayed death inhibitors of the malarial parasite plastid, 96 hour incubation | P. falciparum luciferase reporter growth, 96 h | Potency, µM (doses to about 28.7 µM), inactives show top-dose activity change, negative = inhibition, hits mostly inhibitors | hit rate 6.9% among 320,000 | AID 504834, 2011
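96 h incubation, 37 C, 5% CO2, of luciferase-reporter P. falciparum-infected RBCs (2% hematocrit, 0.05% parasitemia final) with test compounds; endpoint luminescence.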
Pf growth 48h – Primary qHTS for delayed death inhibitors of the malarial parasite plastid, 48 hour incubation | P. falciparum luciferase growth in erythrocytes, 48 h | Potency, µM (doses to about 28.7 µM), inactives show top-dose activity change, negative = inhibition, usual class: inhibitors | hit rate 5.9% among 310,000
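Compounds are pin-transferred into medium, infected erythrocytes (2% hematocrit, 0.1% parasitemia final) are added, and plates sit one parasite generation at 37 C in 5% CO2. Detection reagent is then added and luminescence measured.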
AMA1 RON2 block – qHTS for Inhibitors of AMA1-RON; Towards Development of Antimalarial Drug Lead: Primary Screen. AlphaScreen AMA1-biotinylated RON2 peptide binding. Potency, µM (doses to about 58.2 µM), without a hit: top-dose activity change, negative = inhibition, usual class: inhibitors. hit rate 0.2% among 360,000;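 further: 0% = vehicle wells and -100% = peptide control; nearly all actives have a fitted effect of over 45% in size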
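AMA1 (3D7) with his tag at 25 nM final met compounds first, then biotinylated RON2 peptide at 25 nM; detection used donor plus acceptor beads, 10 µg/mL apiece, read by AlphaScreen after 30 min at room temperature.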
Active calls of the source: *; ? = inconclusive; . = no result given; ! = repeats disagree. The call rests on the fitted dose curve; in most records, active means well fitted curve in the direction sought with a large enough effect; inconclusive means small, poorly fitted or top-dose-only effect, or another doubt; inactive means no such curve, though single readings can be large; an effect the other way counts as inactive or inconclusive. Unless noted, on the % scale 0 is the no-effect control and ±100 the full control effect; potency means the concentration at half of the fitted maximal effect.

SMILES	AmpC no deterg	AmpC detergent	HCV inh	Pf growth 96h	Pf growth 48h	AMA1 RON2 block
Cc1ccc(C)c(NC(=O)CSc2nncn2C)c1	-15.4%	-12.4%	7.4%	?	24.6%	4.8%
CCOC(=O)c1nnn(-c2nonc2N)c1-c1cccc2ccccc12	-24.9%	?	-4.6%	5.22µM*	3.29µM*	-4.0%
Cc1ccc(-c2nc3nc(C)cc(C)n3c2Nc2ccc3c(c2)OCCO3)cc1	.	-5.7%	.	.	.	.
Cc1ccc(CCNS(=O)(=O)c2ccc3c(c2)NC(=O)CCS3)cc1	-7.2%	-7.4%	-25.9%	13.1µM*	8.2%	-3.0%
Cc1ccc(S(=O)(=O)/N=C2\C=C(Nc3cccc(C(=O)O)c3)C(=O)c3ccccc32)cc1	-45.6%	-8.7%	-6.6%	-9.4%	4.65µM*	-26.9%
CCOc1ccc(-c2nonc2NC(=O)COc2ccccc2)cc1	.	-7.4%	.	.	.	.
O=C(Nc1ccc(Br)cc1)c1ccc(F)c(S(=O)(=O)N2CCN(c3ccccn3)CC2)c1	-44.5%	-4.3%	7.08µM*	-3.3%	?	-1.8%
O=C(/C=C/c1ccc(S(=O)(=O)N2CCOCC2)cc1)NCCc1ccc(C(F)(F)F)cc1	39.4%	0.6%	?	6.57µM*	11.7µM*	-2.4%
N#Cc1c(-c2c(Cl)cccc2Cl)noc1/C=C/Nc1ccc(C(=O)O)cc1	17.8µM*	2.2%	26.2%	12.6%	?	13.8%
CN1C(=O)C2(NCCc3c2[nH]c2ccccc32)c2ccccc21 (stereo not drawn)	-0.6%	3.2%	3.5%	?	?	7.2%
O=C(CN1C(=O)CSc2ccc(S(=O)(=O)N3CCCCC3)cc21)NCc1ccc(F)cc1Cl	.	19.7%	.	.	.	.
Cc1ccc(S(=O)(=O)Cc2ccc(C(=O)N3CCN(Cc4ccccc4)CC3)o2)cc1	40.4%	?	16.2%	-13.6%	?	.
Cc1cc(C(F)(F)F)n2nc(-c3cnn(C)c3C(F)(F)F)c(Cl)c2n1	30.3%	-8.2%	3.0%	?	3.29µM*	-6.8%
COc1cc(NC(=O)CSc2nc(-c3ccco3)cc(C(F)(F)F)n2)cc(OC)c1OC	.	25.2%	.	.	.	.
CCc1cccc(NC(=O)C2CCCN2S(=O)(=O)c2ccc3nc(-c4ccccc4)[nH]c3c2)c1 (stereo not drawn)	.	-0.4%	.	.	.	.
CC(/C=C\C=C\c1ccccc1)=N\NC(=O)c1cncc(Br)c1	-33.3%	5.5%	-10.5%	0.928µM*	?	112.5%
Cc1ccc(NC(=S)Nc2nc(CC(=O)Nc3ccccc3)cs2)cc1	14.1µM*	-2.1%	-3.4%	42.2%	-1.9%	65.4%
COc1ccc(C2CCCN2C(=S)Nc2ccccc2C)cc1OC (stereo not drawn)	22.5%	0.0%	-8.2%	?	9.28µM*	3.1%
O=C(c1ccc2c(c1)N(Cc1cccc(Cl)c1)C(=O)c1ccccc1S2=O)N1CCN(c2cccc(C(F)(F)F)c2)CC1 (stereo not drawn)	.	-5.2%	.	.	.	.
CC(=O)N1CCc2cc(S(=O)(=O)CCC(=O)N3CCN(c4ccccc4F)CC3)ccc21	67.1%	-3.1%	-2.4%	?	?	4.5%
Cc1nnsc1C(=O)N/N=C/c1ccc2ccccc2c1O	-21.7%	0.2%	?	3.29µM*	2.62µM*	-6.8%
